# Assay results as given in the supplement of paper PMC8728848.
# This excerpt belongs to a sample that is enriched for the strongest signals.
# Experiments:
# Assay in all cases: glycan array binding signal (z-score within array); higher = stronger binding
# Conditions in all cases: glycan notation: IUPAC condensed, linker removed
# Fuc(a1-2)Gal(b1-4)GlcNAc = target: Fuc(a1-2)Gal(b1-4)GlcNAc
# In short: (§1)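 Glycan array data were curated from 3228 arrays in the Consortium for Functional Glycomics database and kept only where the protein sequence was available. Glycan names were converted to IUPAC-condensed notation, and columns mapping to the same glycan were averaged. The binding signal is a within-array Z-score, averaged across arrays of the same protein sequence at different concentrations or buffers and across linkers. Negative Z-scores can be read as non-binding.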
# [1] = target: Fuc(a1-2)Gal(b1-4)GlcNAc(b1-2)Man(a1-3)[Fuc(a1-2)Gal(b1-4)GlcNAc(b1-2)Man(a1-6)]Man(b1-4)GlcNAc(b1-4)[Fuc(a1-6)]GlcNAc
# In short: as §1
# [2] = target: Fuc(a1-2)Gal(b1-4)GlcNAc(b1-3)Gal(b1-4)GlcNAc
# In short: as §1
# Fuc(a1-2)[Gal(a1-3)]Gal = target: Fuc(a1-2)[Gal(a1-3)]Gal
# In short: as §1
# [3] = target: Fuc(a1-2)[GalNAc(a1-3)]Gal(b1-4)GlcNAc(b1-6)GalNAc
# In short: as §1
# [4] = target: Fuc(a1-2)[GalNAc(a1-3)]Gal(b1-4)[Fuc(a1-3)]GlcNAc
# In short: as §1
# [5] = target: Fuc(a1-3)[GalNAc(b1-4)]GlcNAc
# In short: as §1
# [6] = target: Gal(a1-3)Gal(b1-3)GlcNAc(b1-3)GalNAc
# In short: as §1
# [7] = target: Gal(a1-3)Gal(b1-3)GlcNAc(b1-6)GalNAc
# In short: as §1
# [8] = target: Gal(a1-3)Gal(b1-4)GlcNAc(b1-2)Man(a1-3)[Gal(a1-3)Gal(b1-4)GlcNAc(b1-2)Man(a1-6)]Man(b1-4)GlcNAc(b1-4)GlcNAc
# In short: as §1
# [9] = target: Gal(a1-4)Gal(b1-4)GlcNAc(b1-3)Gal(b1-4)Glc
# In short: as §1
# Gal(b1-3)Gal(b1-4)GlcNAc = target: Gal(b1-3)Gal(b1-4)GlcNAc
# In short: as §1
# [10] = target: Gal(b1-3)GalNAc(b1-4)Gal(b1-4)Glc
# In short: as §1
# [11] = target: Gal(b1-3)GlcNAc(b1-2)Man(a1-3)[GlcNAc(b1-4)][Gal(b1-3)GlcNAc(b1-2)Man(a1-6)]Man(b1-4)GlcNAc(b1-4)GlcNAc
# In short: as §1
# [12] = target: Gal(b1-3)GlcNAc(b1-6)Gal(b1-4)GlcNAc
# In short: as §1
# [13] = target: Gal(b1-3)[Fuc(a1-4)]GlcNAc(b1-3)Gal(b1-4)[Fuc(a1-3)]GlcNAc
# In short: as §1
# [14] = target: Gal(b1-4)GalNAc(b1-3)[Fuc(a1-2)]Gal(b1-4)GlcNAc
# In short: as §1
# [15] = target: Gal(b1-4)GlcNAc(b1-2)Man(a1-3)[Gal(b1-4)GlcNAc(b1-2)Man(a1-6)]Man(b1-4)GlcNAc(b1-4)[Fuc(a1-6)]GlcNAc
# In short: as §1
# [16] = target: Gal(b1-4)GlcNAc(b1-3)Gal(b1-3)GlcNAc
# In short: as §1
# [17] = target: Gal(b1-4)GlcNAc(b1-3)Gal(b1-4)GlcNAc(b1-2)Man(a1-3)[Gal(b1-4)GlcNAc(b1-3)Gal(b1-4)GlcNAc(b1-2)Man(a1-6)]Man(b1-4)GlcNAc(b1-4)GlcNAc
# In short: as §1
# [18] = target: Gal(b1-4)GlcNAc(b1-3)Gal(b1-4)GlcNAc(b1-3)Gal(b1-4)GlcNAc(b1-2)Man(a1-3)[Gal(b1-4)GlcNAc(b1-3)Gal(b1-4)GlcNAc(b1-3)Gal(b1-4)GlcNAc(b1-2)Man(a1-6)]Man(b1-4)GlcNAc(b1-4)GlcNAc
# In short: as §1
# [19] = target: Gal(b1-4)GlcNAc(b1-3)Gal(b1-4)GlcNAc(b1-3)GalNAc
# In short: as §1
# [20] = target: Gal(b1-4)GlcNAc(b1-3)Gal(b1-4)GlcNAc(b1-3)[Gal(b1-4)GlcNAc(b1-3)Gal(b1-4)GlcNAc(b1-6)]GalNAc
# In short: as §1
# [21] = target: Gal(b1-4)GlcNAc(b1-3)Gal(b1-4)GlcNAc(b1-6)[Gal(b1-3)]GalNAc
# In short: as §1
# Gal4S(b1-4)GlcNAc = target: Gal4S(b1-4)GlcNAc
# In short: as §1
# Gal6P(b1-4)GlcNAc = target: Gal6P(b1-4)GlcNAc
# In short: as §1
# GalNAc(b1-3)GalNAc = target: GalNAc(b1-3)GalNAc
# In short: as §1
# GalNAc(b1-6)GalNAc = target: GalNAc(b1-6)GalNAc
# In short: as §1
# [22] = target: GlcNAc(b1-2)[GlcNAc(b1-4)]Man(a1-3)[GlcNAc(b1-4)][GlcNAc(b1-2)[GlcNAc(b1-6)]Man(a1-6)]Man(b1-4)GlcNAc(b1-4)[Fuc(a1-6)]GlcNAc
# In short: as §1
# [23] = target: GlcNAc(b1-2)[GlcNAc(b1-6)]Man(a1-6)[GlcNAc(b1-2)Man(a1-3)]Man(b1-4)GlcNAc(b1-4)GlcNAc
# In short: as §1
# [24] = target: GlcNAc(b1-3)Gal(b1-4)GlcNAc(b1-3)Gal(b1-4)GlcNAc(b1-3)Gal(b1-4)GlcNAc(b1-3)Gal(b1-4)GlcNAc(b1-2)Man(a1-3)[GlcNAc(b1-3)Gal(b1-4)GlcNAc(b1-3)Gal(b1-4)GlcNAc(b1-3)Gal(b1-4)GlcNAc(b1-3)Gal(b1-4)GlcNAc(b1-2)Man(a1-6)]Man(b1-4)GlcNAc(b1-4)[Fuc(a1-6)]GlcNAc
# In short: as §1
# [25] = target: GlcNAc(b1-4)Gal(b1-4)GlcNAc
# In short: as §1
# [26] = target: GlcNAc(b1-4)GlcNAc(b1-4)GlcNAc(b1-4)GlcNAc(b1-4)GlcNAc
# In short: as §1
# [27] = target: GlcNAc6S(b1-3)Gal(b1-4)GlcNAc
# In short: as §1
# [28] = target: Man(a1-2)Man(a1-3)[Man(a1-2)Man(a1-6)]Man(a1-6)[Man(a1-2)Man(a1-2)Man(a1-3)]Man
# In short: as §1
# [29] = target: Man(a1-3)[Man(a1-6)]Man(a1-6)[Man(a1-2)Man(a1-3)]Man(b1-4)GlcNAc(b1-4)GlcNAc
# In short: as §1
# [30] = target: Neu5Ac(a2-3)Gal(b1-3)GalNAc6S
# In short: as §1
# [31] = target: Neu5Ac(a2-3)Gal(b1-3)GlcNAc(b1-2)Man(a1-3)[GlcNAc(b1-4)][Neu5Ac(a2-3)Gal(b1-3)GlcNAc(b1-2)Man(a1-6)]Man(b1-4)GlcNAc(b1-4)GlcNAc
# In short: as §1
# [32] = target: Neu5Ac(a2-3)Gal(b1-3)[Neu5Ac(a2-6)]GlcNAc(b1-3)[Fuc(a1-3)[Gal(b1-4)]GlcNAc(b1-6)]Gal(b1-4)Glc
# In short: as §1
# [33] = target: Neu5Ac(a2-3)Gal(b1-4)GlcNAc(b1-2)[Neu5Ac(a2-3)Gal(b1-4)GlcNAc(b1-2)]Man(a1-6)[Neu5Ac(a2-3)Gal(b1-4)GlcNAc(b1-2)Man(a1-3)][GlcNAc(b1-4)]Man(b1-4)GlcNAc(b1-4)GlcNAc
# In short: as §1
# [34] = target: Neu5Ac(a2-3)Gal(b1-4)GlcNAc(b1-2)[Neu5Ac(a2-3)Gal(b1-4)GlcNAc(b1-6)]Man(a1-6)[Neu5Ac(a2-3)Gal(b1-4)GlcNAc(b1-2)Man(a1-3)]Man(b1-4)GlcNAc(b1-4)GlcNAc
# In short: as §1
# [35] = target: Neu5Ac(a2-3)Gal(b1-4)GlcNAc(b1-3)Gal(b1-4)GlcNAc
# In short: as §1
# [36] = target: Neu5Ac(a2-3)Gal(b1-4)GlcNAc(b1-3)Gal(b1-4)GlcNAc(b1-2)Man(a1-3)[Neu5Ac(a2-3)Gal(b1-4)GlcNAc(b1-3)Gal(b1-4)GlcNAc(b1-2)Man(a1-6)]Man(b1-4)GlcNAc(b1-4)GlcNAc
# In short: as §1
# [37] = target: Neu5Ac(a2-3)Gal(b1-4)GlcNAc(b1-3)Gal(b1-4)GlcNAc(b1-3)Gal(b1-4)GlcNAc(b1-2)Man(a1-3)[Neu5Ac(a2-3)Gal(b1-4)GlcNAc(b1-3)Gal(b1-4)GlcNAc(b1-3)Gal(b1-4)GlcNAc(b1-2)Man(a1-6)]GalNAc
# In short: as §1
# [38] = target: Neu5Ac(a2-3)Gal6S(b1-4)[Fuc(a1-3)]GlcNAc
# In short: as §1
# [39] = target: Neu5Ac(a2-3)[GalNAc(b1-4)]Gal(b1-4)GlcNAc(b1-3)GalNAc
# In short: as §1
# [40] = target: Neu5Ac(a2-6)Gal(b1-4)GlcNAc(b1-2)Man(a1-3)Man(b1-4)GlcNAc(b1-4)GlcNAc
# In short: as §1
# [41] = target: Neu5Ac(a2-6)Gal(b1-4)GlcNAc(b1-3)Gal(b1-4)GlcNAc(b1-3)Gal(b1-4)GlcNAc(b1-2)Man(a1-3)[Neu5Ac(a2-6)Gal(b1-4)GlcNAc(b1-3)Gal(b1-4)GlcNAc(b1-3)Gal(b1-4)GlcNAc(b1-2)Man(a1-6)]GalNAc
# In short: as §1
# [42] = target: Neu5Ac(a2-6)Gal(b1-4)GlcNAc(b1-3)Gal(b1-4)GlcNAc(b1-3)[Neu5Ac(a2-6)Gal(b1-4)GlcNAc(b1-3)Gal(b1-4)GlcNAc(b1-6)]GalNAc
# In short: as §1
# [43] = target: Neu5Ac(a2-8)Neu5Ac(a2-3)Gal(b1-4)Glc
# In short: as §1
binder,measurement,setting,value
"CBM13 2a (Mycobacterium tuberculosum), P64849 (protein) DGPVQLKSRLGDVCLDAPSGSWFSPLVINPCNGTDFQRWNLTDDRQVESVAFPGECVNIGNALWARLQPCVNWISQHWTVQPDGLVKSDLDACLTVLGGPDPGTWVSTRWCDPNAPDQQWDSVPLEHHHHHH",glycan array binding signal (z-score),Fuc(a1-2)Gal(b1-4)GlcNAc,-0.294
same,glycan array binding signal (z-score),[1],0.023
same,glycan array binding signal (z-score),[2],-0.362
same,glycan array binding signal (z-score),Fuc(a1-2)[Gal(a1-3)]Gal,-0.26
same,glycan array binding signal (z-score),[3],-0.303
same,glycan array binding signal (z-score),[4],0.434
same,glycan array binding signal (z-score),[5],-0.31
same,glycan array binding signal (z-score),[6],-0.132
same,glycan array binding signal (z-score),[7],-0.286
same,glycan array binding signal (z-score),[8],-0.178
same,glycan array binding signal (z-score),[9],-0.267
same,glycan array binding signal (z-score),Gal(b1-3)Gal(b1-4)GlcNAc,-0.121
same,glycan array binding signal (z-score),[10],-0.32
same,glycan array binding signal (z-score),[11],-0.203
same,glycan array binding signal (z-score),[12],-0.345
same,glycan array binding signal (z-score),[13],-0.184
same,glycan array binding signal (z-score),[14],-0.335
same,glycan array binding signal (z-score),[15],0.207
same,glycan array binding signal (z-score),[16],-0.187
same,glycan array binding signal (z-score),[17],3.82
same,glycan array binding signal (z-score),[18],3.22
same,glycan array binding signal (z-score),[19],6.08
same,glycan array binding signal (z-score),[20],4.69
same,glycan array binding signal (z-score),[21],5.73
same,glycan array binding signal (z-score),Gal4S(b1-4)GlcNAc,-0.154
same,glycan array binding signal (z-score),Gal6P(b1-4)GlcNAc,-0.708
same,glycan array binding signal (z-score),GalNAc(b1-3)GalNAc,-0.167
same,glycan array binding signal (z-score),GalNAc(b1-6)GalNAc,-0.3
same,glycan array binding signal (z-score),[22],-0.406
same,glycan array binding signal (z-score),[23],0.094
same,glycan array binding signal (z-score),[24],-0.169
same,glycan array binding signal (z-score),[25],-0.553
same,glycan array binding signal (z-score),[26],-0.213
same,glycan array binding signal (z-score),[27],-0.288
same,glycan array binding signal (z-score),[28],-0.338
same,glycan array binding signal (z-score),[29],6.51
same,glycan array binding signal (z-score),[30],-0.262
same,glycan array binding signal (z-score),[31],-0.103
same,glycan array binding signal (z-score),[32],-0.258
same,glycan array binding signal (z-score),[33],-0.048
same,glycan array binding signal (z-score),[34],-0.017
same,glycan array binding signal (z-score),[35],-0.249
same,glycan array binding signal (z-score),[36],7.02
same,glycan array binding signal (z-score),[37],9.05
same,glycan array binding signal (z-score),[38],-0.271
same,glycan array binding signal (z-score),[39],4.49
same,glycan array binding signal (z-score),[40],-0.031
same,glycan array binding signal (z-score),[41],4.67
same,glycan array binding signal (z-score),[42],8.64
same,glycan array binding signal (z-score),[43],-0.117
